# Test results reported in PubChem BioAssay (EPA / NIEHS).
# Active and inactive are the calls of the source. How the source made its calls: active means hit-call score of the fitted dose curve at least 0.9, where 1 is the maximum; inactive means score below 0.9.
# Tests used:
# [1] = ATG_GLI_CIS: Attagene CIS-FACTORIAL HepG2 Assay for human Zinc Finger Protein GLI1 (AID 2282945); conditions: HepG2, Attagene cis-factorial reporter mRNA, GLI element; actives raise or lower the signal
# Outline: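 HepG2 cells transiently transfected with cis-promoter multiplexed reporter units report endogenous transcription factor activity. After 24 h chemical exposure, reporter mRNA was quantified by RT-PCR, 6-FAM labelling, HpaI digestion and capillary electrophoresis, with bidirectional fitting against DMSO.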
# [2] = ATG_GRE_CIS: Attagene CIS-FACTORIAL HepG2 Assay for human Glucocorticoid Response Elements (GRE) (AID 2282947); conditions: HepG2 GRE cis-reporter, Attagene multiplex mRNA; actives raise or lower the signal
# Outline: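 Cells (HepG2) bearing transfected cis-promoter reporter transcription units were treated with chemical for 24 hours. Reporter mRNA was measured via RT-PCR with capillary electrophoresis, and activity was fitted in both directions relative to DMSO.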
# [3] = ATG_ISRE_CIS: Attagene CIS-FACTORIAL HepG2 Assay for human Interferon Regulatory Factor 1 (IRF1) binding to an Interferon-Stimulated Response Element (ISRE) (AID 2282948); conditions: HepG2 ISRE cis-reporter (Attagene), mRNA transcription readout; actives raise or lower the signal
# Outline: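 Endogenous transcription factor activity read as reporter transcript abundance via RT-PCR and capillary electrophoresis. HepG2 cells transiently transfected, 24 h chemical exposure. Gain or loss fitted against DMSO baseline.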
# [4] = ATG_M_32_CIS: Attagene CIS-FACTORIAL HepG2 Assay for M32 Transcription Factor (Internal Marker) (AID 2282949); conditions: HepG2 Attagene cis-factorial M32 reporter, mRNA; actives raise or lower the signal;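 further: background control marker of the multiplexed CIS panel rather than a real target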
# Outline: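 HepG2 human liver cells transiently transfected with cis-promoter-driven multiple reporter transcription units, dosed 24 h. Reporter mRNA quantified by RT-PCR, FAM-labelled primer extension, HpaI digest and capillary electrophoresis; bidirectional fit versus DMSO baseline.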
# [5] = ATG_M_06_CIS: Attagene CIS-FACTORIAL HepG2 Assay for M06 Transcription Factor (Internal Marker) (AID 2282950); conditions: HepG2 Attagene CIS-FACTORIAL M06 internal marker reporter; actives raise or lower the signal
# Outline: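 Terse: HepG2, transient MRTU transfection (FuGene 6), 24 h dosing; total RNA, oligo(dT) RT, PCR, FAM label, HpaI cut, capillary electrophoresis; bidirectional fit vs DMSO baseline; background-control endpoint.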
# [6] = molecular target: Hypoxia-inducible factor 1-alpha (Homo sapiens) (UniProt Q16665); assay: ATG_HIF1a_CIS: Attagene CIS-FACTORIAL HepG2 Assay for human Hypoxia Inducible Factor 1 (HIF1A) (AID 2282951); conditions: HepG2 Attagene cis-factorial HIF1a reporter transcription; actives raise or lower the signal
# Hypoxia-inducible factor 1-alpha (Homo sapiens), sequence (Q16665 whole entry, looked up): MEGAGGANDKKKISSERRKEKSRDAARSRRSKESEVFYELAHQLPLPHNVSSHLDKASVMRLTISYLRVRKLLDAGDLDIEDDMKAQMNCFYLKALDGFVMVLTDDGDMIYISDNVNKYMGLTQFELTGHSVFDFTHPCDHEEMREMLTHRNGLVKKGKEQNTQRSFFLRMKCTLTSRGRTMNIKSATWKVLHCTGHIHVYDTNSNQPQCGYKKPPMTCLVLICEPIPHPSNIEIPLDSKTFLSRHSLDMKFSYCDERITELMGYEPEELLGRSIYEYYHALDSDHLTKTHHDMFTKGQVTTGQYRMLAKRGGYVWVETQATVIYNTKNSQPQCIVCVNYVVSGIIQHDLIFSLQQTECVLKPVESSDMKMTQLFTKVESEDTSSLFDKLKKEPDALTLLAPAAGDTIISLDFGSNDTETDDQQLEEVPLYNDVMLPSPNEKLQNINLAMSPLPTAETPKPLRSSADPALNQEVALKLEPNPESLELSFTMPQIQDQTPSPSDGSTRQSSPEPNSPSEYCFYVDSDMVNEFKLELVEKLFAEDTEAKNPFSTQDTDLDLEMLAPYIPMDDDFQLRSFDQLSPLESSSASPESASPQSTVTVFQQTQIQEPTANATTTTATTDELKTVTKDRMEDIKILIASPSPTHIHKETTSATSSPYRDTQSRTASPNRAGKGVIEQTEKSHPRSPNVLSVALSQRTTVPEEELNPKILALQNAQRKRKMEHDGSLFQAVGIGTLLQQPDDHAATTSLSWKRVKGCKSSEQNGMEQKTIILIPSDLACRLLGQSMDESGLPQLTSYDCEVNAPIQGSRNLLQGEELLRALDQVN
# Outline: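 Activity is fitted in both directions relative to DMSO. Reporter transcripts are read by RT-PCR, fluorescent primer extension and capillary electrophoresis after 24 h chemical treatment. The cells are HepG2 carrying transiently transfected cis-element-driven reporter units responding to endogenous factors.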
# [7] = molecular target: Hepatocyte nuclear factor 6 (Homo sapiens) (UniProt Q9UBC0); assay: ATG_HNF6_CIS: Attagene CIS-FACTORIAL HepG2 Assay for human Hepatocyte Nuclear Factor 6 (HNF6) (AID 2282952); conditions: HepG2 Attagene cis-factorial HNF6 reporter transcription; actives raise or lower the signal
# Hepatocyte nuclear factor 6 (Homo sapiens), sequence (Q9UBC0 whole entry, looked up, the tested form may be a part): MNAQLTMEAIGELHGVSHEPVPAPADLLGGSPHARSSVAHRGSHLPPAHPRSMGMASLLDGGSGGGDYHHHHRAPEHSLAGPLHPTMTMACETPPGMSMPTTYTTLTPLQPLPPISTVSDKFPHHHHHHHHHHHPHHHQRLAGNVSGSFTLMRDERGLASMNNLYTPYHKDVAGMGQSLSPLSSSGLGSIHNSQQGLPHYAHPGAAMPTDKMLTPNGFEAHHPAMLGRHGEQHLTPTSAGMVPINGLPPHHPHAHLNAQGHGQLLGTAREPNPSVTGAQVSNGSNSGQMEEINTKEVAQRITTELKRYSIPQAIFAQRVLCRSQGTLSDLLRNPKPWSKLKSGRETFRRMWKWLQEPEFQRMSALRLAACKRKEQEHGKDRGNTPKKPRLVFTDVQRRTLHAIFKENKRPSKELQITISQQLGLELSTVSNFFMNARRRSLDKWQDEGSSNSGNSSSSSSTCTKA
# Outline: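 First, HepG2 cells were transfected with the multiplexed cis reporter library and dosed with chemical for 24 h. Next, RNA was reverse-transcribed, PCR-amplified and fluorescently labelled. Finally, HpaI-digested fragments were read by capillary electrophoresis.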
# [8] = molecular target: Heat shock factor protein 1 (Homo sapiens) (UniProt Q00613); assay: ATG_HSE_CIS: Attagene CIS-FACTORIAL HepG2 Assay for human Heat Shock Transcription Factor 1 (HSE) (AID 2282953); conditions: HepG2 HSE cis-reporter, Attagene RNA transcription; actives raise or lower the signal
# Heat shock factor protein 1 (Homo sapiens), sequence (Q00613 whole entry, looked up, the tested form may be a part): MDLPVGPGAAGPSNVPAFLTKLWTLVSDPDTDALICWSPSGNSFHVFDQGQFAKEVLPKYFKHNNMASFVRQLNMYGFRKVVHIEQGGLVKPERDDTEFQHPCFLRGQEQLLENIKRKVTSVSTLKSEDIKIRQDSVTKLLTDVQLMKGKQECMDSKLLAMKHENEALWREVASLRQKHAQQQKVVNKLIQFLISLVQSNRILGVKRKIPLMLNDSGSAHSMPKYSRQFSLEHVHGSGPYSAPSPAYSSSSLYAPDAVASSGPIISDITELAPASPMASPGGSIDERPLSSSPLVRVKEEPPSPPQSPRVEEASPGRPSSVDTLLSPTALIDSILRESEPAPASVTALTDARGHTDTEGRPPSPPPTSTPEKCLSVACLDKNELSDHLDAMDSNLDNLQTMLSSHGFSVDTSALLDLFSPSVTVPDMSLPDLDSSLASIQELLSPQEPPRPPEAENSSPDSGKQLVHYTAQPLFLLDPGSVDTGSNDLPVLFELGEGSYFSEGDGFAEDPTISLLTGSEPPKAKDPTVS
# Outline: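 Read-out: fluorescence of reporter-specific RT-PCR fragments separated by capillary electrophoresis. HepG2 carrying transfected cis-element reporter units; 24 h dosing; activity fitted in both directions relative to DMSO baseline.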
# [9] = ATG_MRE_CIS: Attagene CIS-FACTORIAL HepG2 Assay for human Metal Responsive Element (MRE) (AID 2282954); conditions: HepG2 MRE cis-reporter transcription, Attagene multiplex; actives raise or lower the signal
# Outline: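 Cells were transfected with cis-promoter reporter transcription units, then dosed for 24 h. RNA was reverse-transcribed, amplified, fluorescently labelled and resolved by capillary electrophoresis, and activity was fitted in both directions relative to DMSO.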
# [10] = molecular target: Bile acid receptor (Homo sapiens) (UniProt Q96RI1); assay: ATG_IR1_CIS: Attagene CIS-FACTORIAL HepG2 Assay for human Nuclear Receptor Subfamily 1 Group H Member 4 (NR1H4), IR1 submotif (AID 2282946); conditions: IR1 reporter transcription, actives raise or lower the signal
# Bile acid receptor (Homo sapiens), sequence (Q96RI1 whole entry, looked up): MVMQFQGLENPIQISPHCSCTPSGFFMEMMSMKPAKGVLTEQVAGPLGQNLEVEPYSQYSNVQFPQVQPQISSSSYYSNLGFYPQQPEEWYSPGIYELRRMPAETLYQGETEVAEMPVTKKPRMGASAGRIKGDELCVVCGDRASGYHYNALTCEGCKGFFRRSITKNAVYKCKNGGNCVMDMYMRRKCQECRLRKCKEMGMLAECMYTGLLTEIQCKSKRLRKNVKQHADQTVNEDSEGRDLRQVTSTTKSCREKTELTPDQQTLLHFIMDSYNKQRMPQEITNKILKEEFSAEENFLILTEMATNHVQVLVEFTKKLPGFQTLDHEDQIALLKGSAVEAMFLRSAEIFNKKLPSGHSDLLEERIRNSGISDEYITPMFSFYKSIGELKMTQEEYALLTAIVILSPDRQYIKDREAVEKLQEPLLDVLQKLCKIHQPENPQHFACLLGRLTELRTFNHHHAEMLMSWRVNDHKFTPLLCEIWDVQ
# Outline: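 Readout: reporter transcript levels by RT-PCR with fluorescent capillary electrophoresis, from HepG2 cells transiently transfected with multiplexed cis-regulated reporters and dosed 24 h. Gain- or loss-of-signal fitted versus DMSO negative control.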
Structure (SMILES),outcome [1],outcome [2],outcome [3],outcome [4],outcome [5],outcome [6],outcome [7],outcome [8],outcome [9],AC50 [3],AC50 [8],AC50 [9],outcome [10],AC50 [6],AC50 [2],AC50 [4]
Nc1cc([N+](=O)[O-])cc(Cl)c1O,inactive,inactive,inactive,inactive,inactive,inactive,inactive,inactive,–,–,–,–,–,–,–,–
CCCCOC(=O)C(C)O (stereo not given),inactive,inactive,inactive,inactive,inactive,inactive,inactive,inactive,inactive,–,–,–,–,–,–,–
O=C(O)C(F)(F)C(F)(F)C(F)(F)C(=O)O,inactive,inactive,inactive,inactive,inactive,inactive,inactive,inactive,inactive,–,–,–,–,–,–,–
CCOC(=O)CCC(C)=O,inactive,inactive,inactive,inactive,inactive,inactive,inactive,inactive,inactive,–,–,–,–,–,–,–
CN1CN(C)CN(C)C1,inactive,inactive,–,inactive,inactive,inactive,inactive,–,–,74.3 µM (active),160 µM (active),182 µM (active),–,–,–,–
C=CCOC(=O)CC(C)C,inactive,inactive,inactive,inactive,inactive,inactive,inactive,inactive,inactive,–,–,–,inactive,–,–,–
F[Si-2](F)(F)(F)(F)F,inactive,inactive,inactive,inactive,inactive,inactive,inactive,inactive,inactive,–,–,–,inactive,–,–,–
Cc1ccc([N+](=O)[O-])c(C)c1,inactive,inactive,inactive,inactive,inactive,inactive,inactive,inactive,–,–,–,–,–,–,–,–
O=C(F)C1(F)C(F)(F)C(F)(F)C(F)(F)C(F)(F)C1(F)F,inactive,inactive,inactive,inactive,inactive,inactive,inactive,inactive,inactive,–,–,–,–,–,–,–
CSc1ccc(O)cc1C,inactive,inactive,inactive,inactive,inactive,inactive,inactive,inactive,–,–,–,–,–,–,–,–
O=C1c2c(O)ccc(Nc3ccc(CCO)cc3)c2C(=O)c2c([N+](=O)[O-])ccc(O)c21,inactive,inactive,inactive,inactive,inactive,inactive,inactive,inactive,inactive,–,–,–,–,–,–,–
O=C1OC(=O)c2ccc3c4c(ccc1c24)C(=O)OC3=O,–,inactive,inactive,inactive,inactive,inactive,inactive,inactive,inactive,–,–,–,inactive,–,–,–
C=C(C)CCCC,–,inactive,inactive,inactive,inactive,inactive,inactive,inactive,inactive,–,–,–,inactive,–,–,–
CCCCCCCC/C=C\CCCCCCCC(=O)OCC(O)CO (stereo not given),–,inactive,inactive,inactive,inactive,–,inactive,inactive,inactive,–,–,–,inactive,100 µM (active),–,–
O=C(Cl)C(F)(F)C(F)(F)C(F)(F)C(F)(F)C(F)(F)C(F)(F)C(F)(F)F,–,inactive,inactive,inactive,inactive,inactive,inactive,inactive,inactive,–,–,–,–,–,–,–
O=C=NCc1cccc(CN=C=O)c1,–,inactive,inactive,inactive,inactive,inactive,inactive,inactive,inactive,–,–,–,inactive,–,–,–
CC1=CCC2C(=O)OC(=O)C2C1 (stereo not given),–,inactive,inactive,inactive,inactive,inactive,inactive,inactive,inactive,–,–,–,–,–,–,–
O=C=Nc1cccc2c(N=C=O)cccc12,–,inactive,inactive,inactive,inactive,inactive,inactive,inactive,inactive,–,–,–,inactive,–,–,–
CCCCCCCCCc1ccc(OCCO)cc1,–,–,–,–,inactive,–,inactive,–,–,18.7 µM (active),16.8 µM (active),13.3 µM (active),–,13.3 µM (active),19.2 µM (active),21.7 µM (active)
Nc1cccnc1N,–,inactive,inactive,inactive,inactive,inactive,inactive,inactive,–,–,–,–,inactive,–,–,–
